# Experiments:
# Experiment in all cases: PBM binding z-score (relative to random genomic background probes); higher = stronger binding; sequences stand for … in GC…GCGATTGACAGCGTAGAATGAAGG
# [1] = tested on: LXRa:RXRa (NR concentration 270 nM, RXRa partner concentration 90 nM)
# Method in brief: (§1)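 Ligand-free nuclear receptor dimers were applied to custom Agilent 4×180K protein-binding microarrays whose double-stranded probes carried direct-repeat seeds, single-nucleotide variants, half-site ablations and random human genomic background sequences in 34-nt variable regions. Incubation lasted 1 h. Binding z-scores were computed against the random background probes from regression-normalized fluorescence.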
# [2] = tested on: LXRa homodimer (NR concentration 270 nM)
# Method in brief: as §1
# [3] = tested on: LXRb homodimer (NR concentration 270 nM)
# Method in brief: as §1
# [4] = tested on: PPARg:RXRa (NR concentration 180 nM, RXRa partner concentration 90 nM)
# Method in brief: as §1
# [5] = tested on: PPARg:RXRa 270nM:90nM, anti-RXR (NR concentration 270 nM, RXRa partner concentration 90 nM)
# Method in brief: as §1
# [6] = tested on: PPARg:RXRa 30nM:10nM, anti-RXR (NR concentration 30 nM, RXRa partner concentration 10 nM)
# Method in brief: as §1
# [7] = tested on: PPARg:RXRa 90nM:30nM, anti-RXR (NR concentration 90 nM, RXRa partner concentration 30 nM)
# Method in brief: as §1
# [8] = tested on: PPARg:RXRa DBDmut IVT, anti-RXR (DBD mutation: RXRa K156A/R161A, NR concentration 270 nM, RXRa partner concentration 90 nM)
# Method in brief: as §1
# [9] = tested on: PPARg:RXRa IVT, anti-PPARg (NR concentration 270 nM, RXRa partner concentration 90 nM)
# Method in brief: as §1
# [10] = tested on: PPARg DBDmut:RXRa IVT, anti-PPARg (DBD mutation: PPARg1 K132A/R137A, NR concentration 270 nM, RXRa partner concentration 90 nM)
# Method in brief: as §1
# [11] = tested on: PPARg DBDmut IVT, anti-PPARg (DBD mutation: PPARg1 K132A/R137A, NR concentration 270 nM)
# Method in brief: as §1
# [12] = tested on: PPARg homodimer (NR concentration 180 nM)
# Method in brief: as §1
# [13] = tested on: PXR:RXRa (NR concentration 270 nM, RXRa partner concentration 90 nM)
# Method in brief: as §1
# [14] = tested on: PXR homodimer (NR concentration 270 nM)
# Method in brief: as §1
# [15] = tested on: RARa:RXR (NR concentration 270 nM, RXRa partner concentration 90 nM)
# Method in brief: as §1
# [16] = tested on: RARa homodimer (NR concentration 270 nM)
# Method in brief: as §1
# [17] = tested on: RARb:RXRa (NR concentration 270 nM, RXRa partner concentration 90 nM)
# Method in brief: as §1
# [18] = tested on: RARb homodimer (NR concentration 270 nM)
# Method in brief: as §1
# [19] = tested on: PPARa:RXRa (NR concentration 270 nM, RXRa partner concentration 90 nM)
# Method in brief: as §1
Sequence,PBM binding z-score [1],PBM binding z-score [2],PBM binding z-score [3],PBM binding z-score [4],PBM binding z-score [5],PBM binding z-score [6],PBM binding z-score [7],PBM binding z-score [8],PBM binding z-score [9],PBM binding z-score [10],PBM binding z-score [11],PBM binding z-score [12],PBM binding z-score [13],PBM binding z-score [14],PBM binding z-score [15],PBM binding z-score [16],PBM binding z-score [17],PBM binding z-score [18],PBM binding z-score [19]
AGTCAAACTTCAGGACGAGGTAACGTAAAGCACG,-0.137,-0.0988,-0.504,0.919,-0.132,0.281,-0.00758,-0.522,0.278,0.625,0.0207,0.24,-0.409,-0.112,0.165,0.202,0.545,0.304,
CCAACTGGGCCAAAAAGGTCATTGATGCCGATAA,4.4,3.17,0.337,3.08,4.09,1.65,3.3,4.24,3.89,-0.199,-0.68,2.84,4.6,3,4.65,1.31,3.94,4.36,4.57
CGAACTAGGTCAAGGGACAGTGAAAGGCGACGTA,2.17,-0.308,-0.604,8.6,7.25,5.85,7.35,7.79,8.18,,0.0336,1.42,0.929,-0.504,1.71,0.0645,3.92,2.99,4.78
CGTCCGAGGTCAAGGTCAGTGAAAGAGACTCGAA,6.22,1.31,1.54,7.82,7.45,3.9,6.47,4.18,5.07,0.688,-0.148,4.23,5.51,1.87,6.15,1.57,5.71,5.16,
AATAAAGGGTCATCGTAGGCCAGAGTACGCACAG,6.44,3.35,2.31,7.14,6.58,3.39,5.44,3.16,4.41,1.5,1.46,5.38,5.11,1.02,5.67,3.37,5.11,4.11,5.96
TATAAAGGGTCAAAGGCCAGAGTACGAATGTCGA,6.68,2.98,3.14,8.34,7.5,6.09,7.52,2.57,4.93,2.86,2.33,3.29,4.36,0.699,5.99,1.64,5.27,4.32,
CGAACGAGGTCATTGACAGGACAGTGAATAGTAA,6.11,1.41,1.44,6.82,6.46,3.58,6.21,5.35,5.72,2.22,0.785,3.3,5.28,3.11,5.46,0.884,4.82,3.73,
TGTCAAAGTTCAAAGGTGACGTAAGTATCCACAC,6.41,4.7,1.8,9.47,7.89,6.06,7.61,0.732,5.07,1.7,1.53,5.33,6.34,5.43,,2.52,5.36,4.05,6.09
CCTACTGGGCCAAAGAGGTCATTGATGCCGATAA,3.88,2.87,-0.243,3.95,4.73,1.71,3.75,4.23,4.34,-0.355,-0.682,1.81,4.81,4.26,4.39,0.256,3.07,3.65,4.55
GATACAGGGTCAAGGTCAGAGTACGCGTATTGAT,5,1.48,0.776,7.68,6.67,4.07,5.8,2.93,5.18,1.47,0.678,2.96,5.08,1.84,5.53,2.12,5.11,5.14,5.88
ATCGAAAGGTCCACGAGGTGAGTATACACCGTTT,0.186,-0.0739,-0.26,0.818,0.448,0.0544,0.533,0.0323,0.791,0.466,0.248,0.167,0.264,-0.268,0.714,0.24,1.66,1.2,0.734
CGTCCAAGGTCATAGGGGGTCAGTGAAGACAGAT,7.05,4.02,8.62,7.32,7.58,4.55,6.71,3.59,5.56,5.09,6.03,6.75,6.98,6.58,7.02,4.01,5.56,5.51,
CGAACTAGGTCATCCAGGACCGTGAATACATTGA,2.19,0.428,-0.349,7.13,6.1,3.53,5.78,8.24,8.09,1.32,0.732,1.83,1.34,-0.0905,1.84,0.294,3.6,2.57,
CCTAGTGGGCCAAGGTCATTGATCAGTCAAAGCA,2.91,0.693,-0.381,4.1,4.29,1.64,3.71,3.98,4.38,-0.821,-0.95,2.36,3.66,1.8,3.56,0.113,3.36,3.28,
CGTCAAAGGTCAGAGAGGTCAGTGAATGCCGAGT,6.59,4.99,1.76,7.66,7.15,4.06,6.28,4.14,5.36,0.83,0.0737,5.81,6.7,12.3,,5.86,,6.19,6.13
